According to PubChem BioAssay (EPA / NIEHS):
Calls of active or inactive are those of the source. Rule for the calls: active = hit-call score of the fitted dose curve at least 0.9, where 1 is the maximum; inactive = score below 0.9.

The molecules below were run on Tumor necrosis factor receptor 1 (TNFRSF1A), TNFRSF1A (gene 7132) (assay: LTEA_HepaRG_TNFRSF1A: Life Technologies and Expression Analysis (LTEA) Assay for Tumor necrosis factor receptor 1 (TNFRSF1A) using HepaRG (AID 2283535)). Settings: mRNA level, 48 h; actives raise or lower the signal.
Procedure: LTEA_HepaRG is a cell based, multiplexed-readout assay that uses HepaRG, a human liver cell line, with measurements taken at 48 hours after chemical dosing on a 96-well plate.LTEA_HepaRG_TNFRSF1A is one of 102 assay component(s) measured in the LTEA HepaRG cell culture assay. It is a marker of Cell proliferation, survival, death.Data from the assay component LTEA_HepaRG_TNFRSF1A was analyzed into 1 endpoint. This assay endpoint, LTEA_HepaRG_TNFRSF1A, was analyzed with bidirectional fitting relative to DMSO as the negative control and baseline of activity. Using a type of inducible reporter, measures of mRNA induction for gain or loss-of-signal activity can be used to understand regulation of transcription factor activity. To generalize the intended target to other relatable targets, this assay endpoint is annotated to the cytokine receptor intended target family, where the subfamily is TNF receptor.
A total of 1060 chemcials from the ToxCast library were tested in eight-point concentration-response experiments. Cell culture and cytotoxicity assays were conducted at Thermo Fisher Scientific's Custom Services facility (Madison, WI). A single lot of human HepaRG cells (Thermo Fisher Scientific, Frederick, MD) was used for the cell culture experiments. 96-well format collagen type I coated plates of human HepaRG cells were prepared using established methods. Briefly, cryopreserved HepaRG cells were thawed, plated at a density of approximately 100,000 cells/well in HepaRG Thaw, Plate, and General Purpose media (HPRG770, Thermo Fisher Scientific), and incubated for 48 hours. 0.5% DMSO was selected as vehicle control to balance the requisite need of DMSO in HepaRG cultures to maintain differentiation (for example, baseline metabolism, proportions of hepatocytes vs. cholangiocytes), while enabling further hepatic receptor pathway activation (for example, PXR and CAR) in response to chemical exposure. 48 hours after plating, the culture medium was replaced with HepaRG Serum-Free Incudtion Media. Cells were exposed to each test chemical in duplicate and maintained in CO2 incubators for another 48 hours. Chemical plates were thawed to room temperature and 200x concentrations of treatment groups were prepared. 8-point conentration-reponse curves were made with the highest exposure at 100 uM, followed by half-log dilutions, all in 0.5% DMSO. Each test plate contained variouse controls, induction positive controls (1mM phenobarbital), cytotoxicity positive controls ([…] aflatoxin B1), vehicle controls (0.5% DMSO), and total lysis controls (0.5% DMSO). Cell morphology images were taken using an Essen IncuCyte FLR automated microscope, with six 96-well plates imaged in about 24 minutes. Images were captured and exported and JPEG files. Spent culture media was transfered to black-well plates for the LDH assay, and remaining media was sorted at -80 C for later use. Cells were treated with RLT buffer and frozen until shipped for gene expression analysis. Total RNA was isolated from the cell suspension in 75 uL of Buffer RLT (Qiagen, Germantown, MD 20874) by Quintiles/Expression Analysis (Durham, NC) using a custom isolation procedure. Total RNA from each plate well was transferred to a preamplification plate. Fluidigm's 96.96 Dynamic ArrayTM (Fluidigm, Amsterdam, the Netherlands) technology was used for gene expression analyses by quantitative reverse transcription polymerase chain reaction (qRT-PCR, performed by Quintiles/Expression Analysis, Durham, NC)89. Standard TaqManTM Assays (Applied Biosystems/ThermoFisher Scientific, Foster City, CA) were used to assess the expression of 93 genes selected based on their selectivity and sensitivity to important hepatic receptors known to be modulated by environmental chemicals; importance in human hepatocyte functionality; and hepatotoxicity. […]

Structure (SMILES)	outcome	AC50
CC(C)=CCCC(C)CCO (stereo not given)	inactive	–
O=C(CCCCCCCCc1cccnc1)N1CCC(C=C(c2ccccc2)c2ccccc2)CC1	–	79.2 µM (active)
O=C(O)CCN(C1(C(=O)NO)CCCC1)S(=O)(=O)c1ccc(Oc2ccc(F)cc2)cc1	inactive	–
CC[C@H]1CC[C@H](NCc2cc3c(cc2OC)[C@H]2C[C@H]2C(=O)N3C)[C@H](c2ccccc2)N1	inactive	–
Nc1cccc(N)c1	inactive	–
NC(=O)NO	inactive	–
Cc1[nH]cnc1C[C@H]1CCc2c(C)c3ccccc3n2C1=O	–	63.7 µM (active)
CCOCCOCCOCCO	inactive	–
CCC(C)(C)C(=O)O[C@H]1C[C@@H](C)C=C2C=C[C@H](C)[C@H](CC[C@@H]3C[C@@H](O)CC(=O)O3)[C@H]21	inactive	–
CC/C(=C\C(=N/O)C(N)=O)C(C)[N+](=O)[O-] (stereo not given)	inactive	–
CCOc1cccc(-n2cc(C(=O)N3CCN(c4cc(C(=O)O)c5ccccc5c4)CC3)nc2-c2ccc(C)cc2)c1	–	80.3 µM (active)
CC(=O)c1ccc2c(c1)[C@H](NC(=O)c1ccc(F)cc1)[C@@H](O)C(C)(C)O2	inactive	–
CCCCCCCCO	inactive	–
Cn1c(=O)cc(Oc2ccc(F)cc2F)c2cnc(NCC(C)(C)O)nc21	inactive	–
O=C(NS(=O)(=O)/C=C/c1ccccc1)c1ccc(F)cc1Cl	inactive	–
CC[C@H](C)C(=O)O[C@H]1C[C@@H](C)C=C2C=C[C@H](C)[C@H](CC[C@@H]3C[C@@H](O)CC(=O)O3)[C@H]21	inactive	–
COC(=O)c1c(Cl)c(Cl)c(C(=O)OC)c(Cl)c1Cl	inactive	–
CC[C@H]1OC(=O)[C@H](C)[C@@H](O[C@H]2C[C@@](C)(OC)[C@@H](O)[C@H](C)O2)[C@H](C)[C@@H](O[C@@H]2O[C@H](C)C[C@H](N(C)C)[C@H]2O)[C@](C)(O)C[C@@H](C)C(=O)[C@H](C)[C@@H](O)[C@]1(C)O	inactive	–
COc1ccc2sc(C(=O)Nc3nnn[nH]3)c(OC(C)C)c2c1	–	39 µM (active)
Cc1ccc(C)c(O)c1	inactive	–

Structure (SMILES)	outcome	AC50
CC(=O)OCCC(C)C	inactive	–
COCCOCCOCCOC	inactive	–
CNS(=O)(=O)c1cc(C(=O)N2CCC(CCN3C4CCC3CC(n3c(C)nc5ccccc53)C4)(c3cccc(F)c3)CC2)c(Cl)cc1F (stereo not given)	inactive	–
CNCc1ccc(NC(=O)c2c[nH]c3c2C(=O)CCC3)cc1	inactive	–
CC(C)CCCCCCCOC(=O)CCCCC(=O)OCCCCCCCC(C)C	inactive	–
CC(C)c1cccc(C(C)C)c1N1C(=O)c2ccc(O)cc2C1=O	inactive	–
CC(C)=CCC/C(C)=C/CO	inactive	–
C[C@](N)(Cc1ccc(O)c(O)c1)C(=O)O	inactive	–
CCCCCCCCCCCCCCCO	inactive	–
CCCCC(CC)COC(=O)CCCCCCCCC(=O)OCC(CC)CCCC (stereo not given)	inactive	–
CC(C)=CCCC(C)=CC=O	inactive	–
C=CC(=C)CCC=C(C)C	inactive	–
O=C(O)c1cc(N=Nc2ccc(S(=O)(=O)Nc3ccccn3)cc2)ccc1O	inactive	–
CCOC(=O)CC(CC(=O)OCC)(OC(C)=O)C(=O)OCC	inactive	–
CCCN(C1CCN(C(=O)C2CCNCC2)CC1)[C@@H]1CCc2ccc(OC)cc2C1	inactive	–
CC(C)CCCCCCOC(=O)c1ccc(C(=O)OCCCCCCC(C)C)c(C(=O)OCCCCCCC(C)C)c1	inactive	–
CCN(C(=O)c1cc(C)cc(OC[C@H](C)Nc2ccncc2)c1)C(C)C	–	0.172 µM (active)
COCCOc1cc2cc(C(=O)NC3CCN(C(C)C)CC3)n(CC(=O)Nc3ccc(Cl)cn3)c2cn1	inactive	–
Cc1ccc(N)cc1O	inactive	–
Oc1ccc2c(c1)-c1ccccc1C2	inactive	–
